Source: PubChem (National Center for Advancing Translational Sciences (NCATS))
TRHR ag: activates the human TRH receptor; P34981; activation, % at 2 µM; TRHR cells, calcium flux fluo-8, FDSS agonist mode; 360,000 tested, 0.18% active; in the data active = activation above about 30%; note: 0% is about no effect
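Agonist-mode FDSS calcium read (Ex 480/Em 530, 1 s cycles) in 1536-well TRHR cells with fluo-8 dye, after 10-cycle baseline and 23 nL compound addition; TRH at EC20 (10 nM final) added afterwards for the enhancer phase.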
Epigenetic reg: regulators of epigenetic silencing causing reporter derepression in mouse cells; murine LDR cells, GFP reporter derepression, 30 h; Potency, µM (doses to about 53.9 µM), without a hit: at the highest dose GFP activation, most hits filed as activators; 280,000 tested, 0.2% active; AID 1865; note: potency is the fitted concentration of half-maximal effect; % of control where 0% means no effect; nearly all actives have a fitted effect of over 60% in size
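Readout is the number of GFP-expressing murine LDR cells, counted by cytometry following washing. Cells were treated with compound for 30 h at 37 C; the stably integrated CMV-GFP locus is normally silent.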
MBNL1 CUG block: blocks human MBNL1 binding to CUG repeat RNA | Q9NR56 | TR-FRET MBNL1-His/biotin-(CUG)12 binding, 665/545 ratio | Potency, µM (series often up to 57.5 µM), inactives show at the top dose activity change, negative = inhibition, most hits filed as inhibitors | 280,000 tested, 0.036% active | AID 2675; active = well fitted inhibition curve with a large enough effect in the signal ratio, with a control signal flat, not every such curve was filed as active; inconclusive = small, poorly fitted or top-dose-only effect, or effect the other way, or a change in a side signal; inactive = no such curve, though single readings can be large or run the other way; the % refers to the signal ratio; note: potency is the fitted concentration of half-maximal effect; % is set by controls: 0 for no effect and ±100 for the full control effect
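Ratiometric TR-FRET (665 over 545 nm, excitation 340 nm) tracks disruption of MBNL1-His/biotin-(CUG)12 complex after 60 min at room temperature, with compounds at 92 nM to 58 uM final.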
TRHR enhancer: allosteric enhancers of human TRH receptor. TRHR cells, fluo-8 calcium fluorescence, EC20 TRH enhancement. enhancement, % at 2 µM. 360,000 tested, 0.66% active. P34981; in the data active = enhancement above about 30%; note: 0% is about no effect
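Enhancer read-out: after compound pinning and an initial kinetic agonist-mode read, an EC20 of TRH (10 nM final) was injected and fluo-8 calcium signal (Ex 480/Em 530) followed at 1 s/cycle for 100 cycles in TRHR-expressing cells.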
IL2 activator: IL-2 activation; IL-2 activation reporter assay, cell-based qHTS; stimulated with anti-CD3/CD4/CD28 beads; in transgenic mouse T cells; activation, % (series mostly up to about 46 µM); 360,000 tested, 0.065% active; AID 652025; in the data active = activation above about 50%; inconclusive = mostly about 30% to 49%; note: 0% is about no effect
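Unstimulated transgenic mouse T cells preincubated 60 min with compound, then stimulated with anti-CD3/anti-CD4-coated beads plus anti-CD28 for 18 h at 37 degrees C. IL-2 response read as EGFP and DsRed fluorescence by plate cytometry.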
CBFb-RUNX1 inh: CBF-beta/RUNX1 interaction disruption; Q01196+Q13951; AlphaScreen CBFb-His/RUNX1-biotin binding, biochemical; Potency, µM (titrated, usually from 59.8 µM), without a hit: at the top dose activity, negative = inhibition, actives largely listed as inhibitors; 230,000 tested, under 10 active; AID 1477; note: % of control where 0% means no effect
Target sequence (Q01196 whole entry, looked up): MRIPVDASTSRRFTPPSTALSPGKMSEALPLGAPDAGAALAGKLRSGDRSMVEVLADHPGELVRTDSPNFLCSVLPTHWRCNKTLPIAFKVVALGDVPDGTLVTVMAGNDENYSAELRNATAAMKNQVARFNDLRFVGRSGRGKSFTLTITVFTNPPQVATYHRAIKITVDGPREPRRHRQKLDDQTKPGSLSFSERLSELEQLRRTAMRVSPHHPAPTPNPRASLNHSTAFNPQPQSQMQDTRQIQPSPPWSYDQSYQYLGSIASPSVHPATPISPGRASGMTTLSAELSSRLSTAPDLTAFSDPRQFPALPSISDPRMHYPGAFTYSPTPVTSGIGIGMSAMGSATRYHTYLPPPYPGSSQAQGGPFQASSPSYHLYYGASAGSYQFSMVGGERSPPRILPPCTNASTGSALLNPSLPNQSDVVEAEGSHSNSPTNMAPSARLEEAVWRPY
Target sequence (Q13951 whole entry, looked up): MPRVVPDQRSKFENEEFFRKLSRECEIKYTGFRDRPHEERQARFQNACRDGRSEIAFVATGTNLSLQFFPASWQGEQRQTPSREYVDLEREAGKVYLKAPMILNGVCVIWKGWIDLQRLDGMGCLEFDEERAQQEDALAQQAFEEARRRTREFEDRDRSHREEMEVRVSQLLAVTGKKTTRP
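Interaction loss through any mechanism counts as activity. Pre-formed complex of His-CBF-beta and biotin-RUNX1 (30 nM apiece) is incubated with compound 15 min, then with 50 ng nickel and 50 ng streptavidin beads for 90 min before AlphaScreen detection.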
Numbers without * were called inactive; u = inconclusive; x = no result given; [ ] = remark or other dose. Only some compounds are listed: those with a hit (about 0.88% of all), similar ones and a draw of the others. Unless noted, calls come from the whole dose curve; as a rule, active = well fitted curve in the direction sought with a large enough effect; inconclusive = small, poorly fitted or top-dose-only effect, or another doubt; inactive = no such curve, though single readings can be large; an effect the other way counts as inactive or inconclusive.

SMILES	TRHR ag	Epigenetic reg	MBNL1 CUG block	TRHR enhancer	IL2 activator	CBFb-RUNX1 inh
CC(=O)c1c(C)[nH]c(C(=O)NCc2ccccc2Cl)c1C	-0.4	-7.2%	34.2%	34.0*	-1.6	3.2%
CCOC(=O)c1nn(-c2ccc(OC)cc2)c(=O)c2c(NC(=O)Cc3ccccc3)scc12	0.5	x	x	0.6	x	x
Cc1nn2c(=O)cc(COC(=O)c3cccc(NC(=O)c4cccs4)c3)nc2s1	0.1	-1.7%	x	0.8	x	x
COc1ccc(-c2cn[nH]c2-c2ccc(OC)cc2O)cc1	-0.6	x	-3.9%	4.1	-1.7	x
Cc1ccc(Sc2cc(C)nc(-c3ccccn3)n2)cc1	-0.2	0.0%	-5.8%	32.3*	-1.8	-7.6%
COc1ccc(C(=O)Nc2nnc(CC(=O)N/N=C/c3ccc(O)cc3O)s2)cc1	51.6*	x	u	2.6	x	x
COc1cc(/C=C2\SC(=S)N(NC(=O)c3ccc(O)cc3)C2=O)ccc1O	47.6*	x	u	-1.4	0.8	x
O=C(COc1ccc([N+](=O)[O-])cc1)Nc1nc2c(s1)CCCC2	1.1	-3.2%	x	0.2	x	x
N#C/C(=C\c1ccc([N+](=O)[O-])o1)c1nc2ccccc2[nH]1	16.5	2.82µM*	7.1%	-4.7	0.2	-11.5%
O=C(Cn1cc(SCc2cccc(F)c2)c2ccccc21)N1CCCC1	0.6	0.4%	x	-11.1	x	x
O=[N+]([O-])c1cccc(C(O)C23CN4CN(CN(C4)C2)C3)c1 (stereo unspecified)	0.5	0.3%	u	-2.3	1.3	-12.8%
COc1ccc(NS(=O)(=O)c2ccc3[nH]c(=O)[nH]c3c2)cc1OC	1.3	x	2.7%	31.6*	1.0	x
COc1cccc(CN2C(=O)c3ccccc3Sc3ccc(C(=O)NCCc4ccc(C)cc4)cc32)c1	2.6	2.0%	x	2.4	x	x
C=CCC1NS(=O)(=O)OC2CCCC12 (stereo unspecified)	0.2	x	-1.5%	36.6*	0.0	x
Cc1ccc(C(=O)Nc2nnc(CC(=O)N/N=C/c3ccc(O)c(O)c3)s2)cc1	0.5	x	0.8%	-9.3	1.8	x
NC(=Nc1ccc(Cl)cc1)c1ccccc1	30.6*	-0.1%	4.9%	-19.2	0.4	-16.8%
Cc1ccccc1NC(=O)CCn1nc(-c2ccc(Cl)cc2)c2ccccc2c1=O	-0.8	2.9%	x	37.1*	x	x
COC(=O)N/N=C/c1ccc(-c2ccccc2Cl)o1	-0.6	0.0%	u	0.1	-0.9	-2.7%
COc1cccc(Cn2ncc3c4sc(C)cc4n(C)c3c2=O)c1	-2.0	x	x	-2.1	x	x
C[C@H]1Cc2c(-c3ccccc3)nc3c(c2CO1)CN(C(=O)Nc1cccc(C#N)c1)CC3	x	x	x	x	x	4.3%[13.1 µM]
COCC1CCCN(Cc2cn(-c3ccccc3F)nc2-c2cc(C)sc2C)C1 (stereo unspecified)	0.6	-2.4%	3.2%	32.0*	-0.5	2.3%
COc1ccc(CCNC(=O)CCc2c(C)nc3c4c(C)cc(C)nc4nn3c2C)cc1OC	-1.3	-3.9%	x	-1.2	x	x
Cc1cccc(CC(=O)c2c[nH]c3ccccc23)c1	0.7	1.1%	-7.0%	30.7*	-0.5	10.6%
CCc1ccccc1NC(=O)C1CCCN(C(=O)c2cnn(-c3ccccc3)c2-n2cccc2)C1 (stereo unspecified)	-1.8	-1.6%	x	-0.8	x	x
COc1cc(NC(=O)CSc2nc3[nH]ncc3c(=O)n2-c2ccccc2C)cc(OC)c1OC	-0.1	0.3%	5.5%	-2.3	-2.9	1.7%
Oc1[nH]c2ccccc2c1N=NC(=S)N1CCOCC1	0.3	3.98µM*	x	-4.8	-0.7	x
Cc1nn(C)cc1C(C)Nc1nc2nonc2nc1N1CCCCC1 (stereo unspecified)	-0.7	-1.4%	u	32.6*	-1.2	-0.5%
O=C1/C(=C/c2cccs2)CCC/C1=C\c1cccs1	2.5	x	7.4%	7.3	-1.0	x
Cc1ccsc1C(=O)NNC(=O)Nc1ccc(Cl)c(Cl)c1	0.0	2.2%	5.7%	39.1*	-0.5	-4.1%
